As usually defined, the AC50 is the midpoint of the concentration-response curve, whichever way the signal moves.

Molecules are shown by their SMILES. Out of some 16,000 compounds screened, about 5,700 (36%) were called active. Roughly 24% stayed inconclusive and do not appear here. Some of the results follow. Values without a mark were called inactive. Calls follow the shape of the dose curve; as a rule, active = well fitted curve in the direction sought with a large enough effect; inconclusive = small, poorly fitted or top-dose-only effect, or effect the other way; inactive = no such curve, though single readings can be large or run the other way.

The record followed here is PubChem BioAssay AID1851 (National Center for Advancing Translational Sciences (NCATS), 2009).
% is scaled to controls: 0 for no effect and ±100 for the full control effect.

The assay deals with Cytochrome P450 1A2 (Homo sapiens) (UniProt P05177). The assay is described as follows: Cytochrome panel assay with activity outcomes. The conditions noted are these: recombinant CYP, pro-luciferin dealkylation, luminescence, p450-cyp1a2; series mostly up to 57.1 µM; activity, negative = inhibition: at the top concentration.
Sequence of Cytochrome P450 1A2 (Homo sapiens) (P05177 whole entry, looked up): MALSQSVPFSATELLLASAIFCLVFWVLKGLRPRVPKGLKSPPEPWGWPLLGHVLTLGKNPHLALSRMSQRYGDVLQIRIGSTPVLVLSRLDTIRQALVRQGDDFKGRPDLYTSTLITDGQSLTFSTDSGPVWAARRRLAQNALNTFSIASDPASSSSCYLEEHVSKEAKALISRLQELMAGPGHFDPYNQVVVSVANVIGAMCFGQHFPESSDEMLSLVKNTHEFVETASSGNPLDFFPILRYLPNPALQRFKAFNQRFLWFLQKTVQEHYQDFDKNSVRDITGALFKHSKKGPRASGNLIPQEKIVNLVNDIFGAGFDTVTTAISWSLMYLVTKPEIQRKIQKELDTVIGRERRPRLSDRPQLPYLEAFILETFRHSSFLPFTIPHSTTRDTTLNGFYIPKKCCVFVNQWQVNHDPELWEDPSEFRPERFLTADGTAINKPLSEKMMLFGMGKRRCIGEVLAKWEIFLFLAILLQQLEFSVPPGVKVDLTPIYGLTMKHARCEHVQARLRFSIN
As to `CCO[P@]1(=O)OC[C@@H]2O[C@H](n3cnc4c(N)ncnc43)[C@H](O)[C@@H]2O1`, the activity, negative = inhibition is -15.6% [at 2.29 µM].
On the same count and under the same terms, the same measure for `O=C(OC1CCN(c2ncc(C(F)(F)F)cc2Cl)CC1)c1ccccc1`: -17.9%.
Take `CCOC(=O)C(=CNCC(=O)O)C(=O)OCC`: the “activity, negative = inhibition” value was 12.3%.
On to `Cc1cc2ccccc2c(=O)n1CC(=O)NCC(=O)N1CCCC1`, for which the AC50 entry was “inactive”.
For the compound `COc1ccccc1OCCN1C(=O)S/C(=C\c2ccco2)C1=O`, the AC50 was 14100 nM (active).
As to `Cc1cc(C=O)c(C)n1-c1ccc(NC2CCCC2)c([N+](=O)[O-])c1`, the AC50 was 447 nM (active).
As to `C[C@@]1(C(NC(=O)Cc2ccc(C(F)(F)F)cc2)c2ccc(-c3ccccc3)cc2)C[C@H]1C1CCCCC1` (stereo partly drawn), the “activity, negative = inhibition” value was 11%.
Take `O=c1c2c(-c3cccs3)csc2ncn1-c1ccc(Br)cc1`: the AC50 was 794 nM (active).
For `O=C(c1ccc(C(F)(F)F)cc1)c1c[nH]c(C(=O)NCCCn2ccnc2)c1`, the AC50 is 2000 nM (active).
With `O=C(Cn1cccc1C(=O)c1ccccc1)NCc1cccs1`, the AC50 was 20000 nM (active).
As for `C=CCNS(=O)(=O)c1cccc2cc(C(=O)O)c(O)cc12`, the AC50 is 1580 nM (active).
In the case of `Cc1noc(C)c1C(=O)N1CCC2(CCCN(c3ccccc3)C2)CC1`, the “activity, negative = inhibition” value is 4.79%.
With `COc1ccc(CSC2=C(C#N)C(=O)NC3(CCCCC3)S2)cc1`, the activity, negative = inhibition was -5.77% [at 2.29 µM].
The same measure, in the same setting: the same measure for `NC(N)=N/N=C\c1ccc(O)c(C(=O)O)c1`: -11.9% [at 2.29 µM].
Regarding `CCCNC(=O)NS(=O)(=O)c1ccc(Cl)cc1`, the activity, negative = inhibition was -1.12% [at 25.6 µM].
For `CC(C)(C)c1ccc(C(=O)c2c[nH]c(C(=O)NCCCn3ccnc3)c2)cc1`, the AC50 was 5620 nM (active).
On to `Cc1noc(C)c1COc1cccc(C(=O)OCC(=O)N2CC(=O)Nc3ccccc32)c1`, for which the AC50 is 25100 nM (active).
In the case of `CCNc1ncc2nc(-c3ccc(OC)cc3)c(=O)n(Cc3ccc(F)cc3)c2n1`, the “activity, negative = inhibition” value is -16.1%.
Regarding `Cc1cc(C=O)c(C)n1-c1ccc(N2CCCCC2)c([N+](=O)[O-])c1`, the AC50 was 14100 nM (active).
Regarding `Nc1[nH]nc2nc3ccccc3nc12`, the AC50 was 316 nM (active).
Same read-out and setting: the same measure for `Fc1ccc(C(OCCCc2cnc[nH]2)c2ccc(F)cc2)cc1`: 100 nM (active).
Take `O=C(NNC(=S)Nc1ccccc1)c1ccco1`: the “activity, negative = inhibition” value was 0.324%.
For `CC(=O)c1sc(NC(=O)C(C)C)nc1C`, the AC50 was 10000 nM (active).
Take `Cc1ccc(OCCCn2c(=O)sc3ccccc32)cc1`: the “activity, negative = inhibition” value is -65.4%.
Regarding `COc1ccccc1CN1CCCC2(CCN(C(=O)c3cccn3C)CC2)C1`, the “activity, negative = inhibition” value is -18.4%.
As for `CCOc1ccc2nc(N3CCCCCC3)sc2c1`, the AC50 was 2820 nM (active).
For `CCc1ccc(C(=O)COC(=O)C(Cc2ccccc2)NC(=O)C2CCC(C)CC2)cc1` (stereo not drawn), the “activity, negative = inhibition” value was -7.88%.
Take `CCN(CC)C(=O)CSc1nc(O)cc(=O)n1CC`: the “activity, negative = inhibition” value was -4.98%.
